{
  "source": "PubChem BioAssay (NCI)",
  "note": "About 83,000 compounds went through this panel and 20% of them were active in at least one assay; those are over-represented in the sample as a whole.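 The endpoint reported here, percent growth, reads 100 for growth as untreated, 0 for no net growth and -100 for all cells dead.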 Activity calls are given as the source filed them. Rule for the calls: active = growth percent below 10; inactive = the rest.",
  "data": [
    {"tested_on": "MDA-MB-468 breast", "assay": "NCI-60 one-dose screen, 48 h (100 = growth as untreated, 0 = no growth, -100 = all killed)", "conditions": "10 µM unless noted", "values": [
      {"smiles": "O=S(=O)(NCc1ccccc1)c1ncnc2nc[nH]c12", "growth": "108% (inactive)"},
      {"smiles": "COc1ccc(C(=O)c2cc3c(OC)c(OC)c(OC)cc3[nH]2)cc1", "growth": "20.6% (inactive)"},
      {"smiles": "C#Cc1cccc(Nc2ncnc3cc(OCCOC)c(OCCOC)cc23)c1", "growth": "-4.78% (active)"},
      {"smiles": "Cc1cc(=O)n(C(=S)Nc2ccc(Cl)cc2)c2cc(O)ccc12", "growth": "98.7% (inactive)"},
      {"smiles": "COc1cc2ncnc(Nc3ccc(S(=O)(=O)Nc4cc(C)on4)cc3)c2cc1OCCCN1CCN(c2ccc(F)cc2)CC1", "growth": "103% (inactive)"},
      {"smiles": "O=C1c2ccc3c4c5ccc(c24)C(=O)N1CCCOCCCCOCCCNCc1ccc(cc1)CNCCCOCCCCOCCCN(C3=O)C5=O", "growth": "-81.4% (active)"}
    ]}
  ]
}
